Test results published in PubChem BioAssay AID651956 (Broad Institute, 2012).
Entries with a potency or affinity are not part of this list. Results filed as inconclusive are left out. The source made the active and inactive calls.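 Rule for the calls: active = in every test run, a fitted half-maximal concentration for signal decrease at or below twice the highest tested concentration; inconclusive = runs disagree, flat 30 to 70% decrease, or poor fit; inactive = the rest.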

experiment: miR-122 activators in hepatoma reporter cells, dose response, cell-based, Huh7 psiCHECK-miR122, Renilla luciferase, cherry-picked (AID 651956); details: 48 h; series mostly up to 35 µM;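 note: Renilla luciferase from a miR-122 sensor reporter so lower signal means miR-122 activation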

| Structure (SMILES) | outcome |
| --- | --- |
| CCOC(=O)c1nc(C)n(-c2ccc(Cl)cc2Cl)n1 | inactive |
| CC(C)C(=O)Nc1ccc2c(c1)C(=O)N(C)[C@@H]1CC[C@H](CC(=O)O)O[C@H]1CO2 | inactive |
| CCNC(=O)Nc1ccc2c(c1)C(=O)N(C)[C@H]1CC[C@H](CC(=O)NCCOC)O[C@@H]1CO2 | inactive |
| C/C=C/c1ccc([C@@H]2[C@H](CO)N[C@H]2CN(CC(C)C)C(=O)c2ccccn2)cc1 | inactive |
| CN1C(=O)c2cc(NC(=O)c3cccc(F)c3)ccc2OC[C@H]2O[C@H](CC(=O)N3CCc4ccccc4C3)CC[C@H]21 | inactive |
| CCC(=O)N1[C@H](CO)[C@H](c2ccccc2)[C@H]1CNC(=O)CN1CCOCC1 | inactive |
| CCC(=O)N1[C@@H](CO)[C@H](c2ccccc2)[C@@H]1CN(C(C)C)S(C)(=O)=O | inactive |
| CNC[C@H]1Oc2cc(C#CC3CCCC3)ccc2S(=O)(=O)N([C@H](C)CO)C[C@H]1C | inactive |
| CCCNC(=O)Nc1ccc2c(c1)C(=O)N(C)[C@@H]1CC[C@@H](CC(=O)NCC3CCCCC3)O[C@H]1CO2 | inactive |
| Cn1c(-c2ccc(N)cc2)nc2ccccc21 | inactive |
| CCCNC(=O)N1C[C@@H]2[C@H](c3ccccc31)[C@H](CO)N2C(=O)C1CCOCC1 | inactive |
| O=CN1CCN(C(=O)c2ccccc2F)CC1 | inactive |
| CCNC(=O)CCC(=O)Nc1cc(Cl)ccc1C | inactive |
| C[C@@H]1CN([C@@H](C)CO)S(=O)(=O)c2ccc(/C=C/c3ccccc3)cc2O[C@@H]1CN(C)C(=O)NC1CCCCC1 | inactive |
| Cc1cnc(NC(=O)c2cc3c(C)nn(-c4ccccc4)c3s2)s1 | inactive |
| COCCN(C[C@H]1[C@@H](c2ccccc2)[C@H](CO)N1C(=O)C1CCC1)C(C)=O | inactive |
| O=C(Nc1ccccc1F)N1C[C@H]2[C@@H](c3ccccc31)[C@@H](CO)N2C(=O)C1CC1 | inactive |
| C/C=C/c1ccc([C@@H]2[C@@H](CO)N[C@@H]2CN(C(=O)C2CCCC2)C(C)C)cc1 | inactive |
| COc1ccc(N2CCc3c(C)nc4c(OC)cc(OC)cc4c32)c(OC)c1 | inactive |
| CNC(=O)C[C@H]1CC[C@@H]2[C@H](COc3ccc(NC(=O)c4ccccc4OC)cc3C(=O)N2C)O1 | inactive |

| Structure (SMILES) | outcome |
| --- | --- |
| COc1ccc(C#Cc2ccc3c(c2)O[C@@H](CN(C)C(=O)CN2CCOCC2)[C@@H](C)CN([C@H](C)CO)S3(=O)=O)cc1 | inactive |
| COCC(=O)Nc1ccc2c(c1)C(=O)N(C)[C@@H]1CC[C@H](CC(=O)Nc3cn(C)nc3C)O[C@H]1CO2 | inactive |
| N#Cc1cccc(NC(=O)Nc2cccs2)c1 | inactive |
| O=C(NCCCN1CCCC1)c1ccc(CSCc2cccc(Cl)c2)o1 | inactive |
| CN1C(=O)c2cc(NC(=O)Nc3ccccc3F)ccc2OC[C@@H]2O[C@@H](CC(=O)NCc3ccc(-c4ccccc4)cc3)CC[C@@H]21 | inactive |
| C[C@H](CO)N1C[C@H](C)[C@@H](CN(C)CC2CCCCC2)OCCCC[C@H](C)Oc2ccc(NC(=O)Nc3cccc4ccccc34)cc2C1=O | inactive |
| CNC(=O)C[C@@H]1CC[C@@H]2[C@@H](COc3ccc(NC(=O)NC(C)C)cc3C(=O)N2C)O1 | inactive |
| COC(=O)C[C@H]1CC[C@H]2[C@H](COc3ccc(NC(=O)c4cccc(F)c4)cc3C(=O)N2C)O1 | inactive |
| O=C(Nc1ccc(CN2CCOCC2)cc1)c1ccc(-c2ccc(Cl)cc2Cl)o1 | inactive |
| NS(=O)(=O)c1ccc(Nc2nc(-c3cccnc3)cs2)cc1 | inactive |
| CO[C@@H]1CN(C)C(=O)c2ccc(NS(=O)(=O)c3cccc(F)c3)cc2OC[C@@H](C)NC[C@H]1C | inactive |
| COc1ccc(-c2nc(NC(=O)CSc3nnc(C)s3)ns2)cc1 | inactive |
| CN1C(=O)c2cc(NC(=O)Cc3ccccc3)ccc2OC[C@H]2O[C@@H](CC(=O)NC3CCC3)CC[C@H]21 | inactive |
| C[C@@H]1CN([C@H](C)CO)C(=O)c2cccc(NC(=O)c3ccc(-c4nccs4)cc3)c2O[C@H]1CN(C)S(=O)(=O)c1ccc(F)cc1 | inactive |
| C=CCNC(=S)NNC(=O)Cn1c(-c2ccccc2)cc(=O)n2ncnc12 | inactive |
| CCC(=O)N1[C@H](CO)[C@H]2c3ccccc3N(C(=O)CC(F)(F)F)C[C@H]21 | inactive |
| NC(=O)c1csc(-c2ccncc2)n1 | inactive |
| CC(=O)N(C[C@@H]1N[C@@H](CO)[C@H]1c1ccc(-c2ccccc2)cc1)C(C)C | inactive |
| CC(=O)N(C)C[C@@H]1[C@@H](c2ccc(-c3cccc(C#N)c3)cc2)[C@H](CO)N1C(C)=O | inactive |
